Screening results deposited in PubChem by University of Kansas High Throughput Screening Laboratory.
mHTT CaM bind – disrupts binding of mutant huntingtin to calmodulin. inhibition, % at 15 µM. P42858. 190,000 compounds, 3.6% hits. AlphaScreen His-mHTT/GST-CaM binding, luminescence
Pf apPOL inh – Pf-apPOL DNA polymerase inhibition | inhibition, % at 10 µM | 210,000 compounds, 0.25% hits | Recombinant Pf-apPOL, molecular beacon fluorescence, 1.5 h | AID 1794808
Of the large screens only hits and unclear results are named; the others gave an inactive call; ! = repeats disagree. Only a selection was taken, and hits are over-represented in it overall. No stated cut-off is given here; in the data, active means inhibition above about 50%; inactive means the rest.

Cc1cc(=O)n(C(NC(=O)c2ccccc2)C(=O)c2ccccc2)cn1 (centres undefined)	none
CCn1cc2c3c(cccc31)CN(C(=O)c1cccc(F)c1)CC2	none
CCCC1=C/C(=C\c2ccc(-c3ccccc3)o2)C(=O)O1	mHTT CaM bind 50
Cc1ccc(Cn2c(CN3CCC(C(=O)NCc4ccco4)CC3)cc3ccccc32)cc1	none
COc1cc(C(=O)n2c(C)nc3ccccc32)cc(OC)c1OC	mHTT CaM bind 89
CCOC(=O)C(C)Oc1ccc2c(c1)OC(=Cc1ccccc1Cl)C2=O (centres undefined)	none
Clc1cc(-c2ccccn2)nc(-c2ccccn2)c1	mHTT CaM bind 76 (no result: Pf apPOL inh)
COc1cccc(C(=O)N2CCN(c3ccc(-c4ccccn4)nn3)CC2)c1OC	mHTT CaM bind 100
c1ccc(CNc2ccc3cn[nH]c3c2)cc1	mHTT CaM bind 81.8
Cc1cc2c(C(C)C)c(O)c(O)c(C=NCSN)c2c(O)c1-c1c(C)cc2c(C(C)C)c(O)c(O)c(C=NCSN)c2c1O	mHTT CaM bind 100 (no result: Pf apPOL inh)
Cc1ccc2nc(C3CN(C(=O)c4cc(-c5cccs5)[nH]n4)C3)[nH]c2c1	mHTT CaM bind 53
FC(F)(F)c1cccc(-c2nnc(-c3ccc(Oc4cc(Cl)cc(Cl)c4)o3)o2)c1	none (no result: mHTT CaM bind)
O=S(=O)(N=C1SCCS1)c1ccccc1	none
COc1ccc(OC)c(NC(=O)N2CC(C)Oc3ccc(C)cc32)c1 (centres undefined)	mHTT CaM bind 62
CC(C)N1C(=O)C(C)(C(=O)Nc2ccc(F)c(Cl)c2)Oc2cccnc21 (centres undefined)	mHTT CaM bind 100
Cc1ccc(N2CC(C(=O)NCc3ccc(F)cc3)CC2=O)cc1 (centres undefined)	none
CCSc1nnc2c(n1)OC(c1cccc(OC)c1OC)Nc1ccccc1-2 (centres undefined)	none
Cc1nc(C(=O)NCc2cccc(Cl)c2)c(C)n1C1CCN(S(C)(=O)=O)CC1	none
COc1cc(C)c(CNc2cc(C)ccc2OC)cc1C	mHTT CaM bind 88.8
COc1ccc(NC(=O)CC2CCCCC2)c([N+](=O)[O-])c1	none
O=c1cccnn1CCNS(=O)(=O)c1ccccc1C(F)(F)F	none
O=[N+]([O-])c1cc2c(cc1C1NN=C(c3ccccc3)S1)OCO2 (centres undefined)	mHTT CaM bind 52
COC(=O)c1cnc2nc(C)ccc2c1Nc1ccc(Cl)cc1C	mHTT CaM bind 85
CCCC(=O)Nc1ccc2c(c1)CC(C(=O)NCC1CCCCC1)CO2 (centres undefined)	none
O=C(NCc1ccc(Cl)cc1)O[C@H]1CCC12CCC(c1ccccc1)CC2 (some centres undefined)	none
COc1ccc(NC(=O)CC(C)C)cc1N1CCCC1=O	none
Cc1nn(-c2ccc(C(=O)NCc3ccccn3)cc2)c2c1C(=O)CC(C)(C)C2	none
O=C(Cn1c(=O)oc2cc(Cl)ccc21)Nc1nccs1	none
COc1cc(OC)c2ccc(=O)oc2c1C(CCN1CCOCC1)c1ccc(N(C)C)cc1 (centres undefined)	none
Fc1ccc(CN2CCCN(C(=S)NC3CCCCC3)CC2)cc1	none (no result: mHTT CaM bind)
OCCn1c(-c2ccc(Cl)cc2)csc1=Nc1ccccc1	mHTT CaM bind 69
COc1cc(OC)c(NC(=O)c2cccnc2)cc1Cl	none
N#Cc1c(-n2cccc2/C=N/O)sc2c1CCCC2	none
COc1ccccc1-c1cc(=O)c2cc(NC(=O)C(C)(C)C)ccc2o1	none
COC(=O)c1cc(Br)cc2ccccc12	Pf apPOL inh 64
O=C(O)COc1ccc2c(c1)OC(=Cc1ccc(Cl)c(Cl)c1)C2=O	Pf apPOL inh 63
Cc1cc2c(N3CCCC(C(=O)NCc4cccc(Cl)c4)C3)nccc2s1 (centres undefined)	none
c1ccc2ncc(-c3ccc4ccccc4n3)cc2c1	none
Cc1ccc(CC(=O)Nc2nnc(C3CC(=O)N(c4ccc(F)cc4)C3)o2)cc1 (centres undefined)	none
COC(=O)C(C)Sc1nnc(CNC(=O)c2ccccc2)o1 (centres undefined)	none
Cc1ccc(-n2cnc3cc(C(=O)NC4CCCC4)ccc32)c(C)c1	none
O=C(NC1CC2CC1CN2C(=O)c1ccccc1Cl)c1ccccc1 (centres undefined)	none
CCCN1CCn2cc(C(=O)N3CCN(c4ccc(Cl)cc4)CC3)nc2C1	none
CNC(=O)CN1C(=O)/C(=C/c2ccc(C(F)(F)F)cc2)Sc2ccccc21	none
O=S(=O)(Nc1ccc(F)cc1)c1ccccc1	none
CCn1cnc2c1c(=O)n(CCC(C)C)c(=O)n2-c1cccc(Cl)c1	none
CN(CC(=O)NCCc1ccccc1)S(=O)(=O)c1ccc2[nH]c3c(c2c1)CCCC3	none
COc1cc(C2CC(=O)Nc3cc(C)c(C)cc32)cc(Br)c1OC (centres undefined)	mHTT CaM bind 98
CC(C)(C)CC(C)(C)N=C1Nc2ccc(Cl)cc2N[C@]12C[C@H]1CCCC(=O)N3CC[C@@H](C2)[C@@H]13	mHTT CaM bind 73
COc1ccc(C)cc1NCc1ccc(SC)cc1	mHTT CaM bind 59.0
O=C(CN1CCC2(CC1)N=C(c1ccccc1)C(=O)N2)Nc1ccc(F)c(F)c1	none
Cc1ccc(=O)n(CC(=O)Nc2ccncc2)n1	none
Cc1cc(NC(c2cccc([N+](=O)[O-])c2)c2ccc3cccnc3c2O)no1 (centres undefined)	mHTT CaM bind 100
O=C1/C(=C/C=C/c2ccco2)CC/C1=C\C=C\c1ccco1	mHTT CaM bind 84
Brc1ccc2c(c1)C(c1ccccc1)=NNC(c1ccccc1)=N2	none (no result: Pf apPOL inh)
CCCN1C(=O)/C(=C\c2nc3ccccc3c(=O)n2-c2ccc(OC)cc2)c2ccccc21	none
OC[C@@H]1[C@@H](c2ccc(Cl)cc2)C(c2cccc(Cl)c2)=NN1c1ccccc1	mHTT CaM bind 74
CNC(=O)NC1CCN(c2ccc(C)c(C)c2)C1=O (centres undefined)	none
COc1ccc(-c2nc3n(n2)C(=O)CC(c2ccc4c(c2)OCO4)S3)cc1 (centres undefined)	none
O=C(CSc1nnc(-c2ccco2)c(-c2ccco2)n1)Nc1ccc(C(=O)O)cc1	none
Cc1ccc(C)c(S(=O)(=O)N=C2C=C(Br)C(=O)c3ccccc32)c1	none
Cc1cccc(C2=NN(c3ccc(Br)cc3)[C@@H](C(=O)N3CCOC3=O)[C@@H]2c2ccccc2)c1	none
COc1cccc(C2C3=C(CC(C)(C)CC3=O)NC3=C2C(=O)c2ccccc23)c1OC (centres undefined)	none
O=C(Cc1cccs1)Nc1nnc(C2CC(=O)N(c3ccccc3)C2)o1 (centres undefined)	mHTT CaM bind 60
CCOc1ccc(NC(=O)CSc2nnc(-c3ccco3)c(-c3ccco3)n2)cc1	mHTT CaM bind 82.0
COc1ccc(CNC(=O)c2cccc(N3CCNC(c4ccccc4)C3)n2)c(OC)c1 (centres undefined)	mHTT CaM bind 97.0
O=C(NC1CC1)c1ccc(OCC2CCN(C(=O)C3(c4ccccc4)CC3)CC2)cc1	none
O=C(NCc1ccccc1)c1cnn2c3c(cnc12)CCCC3	none
CC(=O)Nc1nonc1N1C(=N)S/C(=C\c2ccc(-c3ccc(F)c(Cl)c3)o2)C1=O	none
O=C(Nc1ccc(F)cc1)/C(=C\c1ccc2c(c1)OCO2)NC(=O)c1ccccc1Cl	none
COc1cccc(CN2CCc3c(cc(C(=O)NCc4ccccc4OC)n3C)C2)c1	none
COc1cc(NC(=O)Nc2cccc3cccnc23)cc(OC)c1OC	none
COc1ccc(NC(=O)N2CCc3nc4cc[nH]n4c(=O)c3C2)cc1Cl	none
Cc1ccc(C)c(C2=NN(C(=O)CN3CCOCC3)C(c3ccc(Cl)cc3)C2)c1 (centres undefined)	none
COC(CNC(=O)c1cnn2c(C)c(Cc3ccccc3)c(C)nc12)OC	none
CCc1ccccc1N(C)C(=O)c1nn(-c2ccccc2OC)c(=O)c2ccccc12	none
CCc1ccc(C2CC(c3ccccc3Cl)n3nc(N)nc3N2)cc1 (centres undefined)	none
COc1cccc(C(=O)N2CCc3c(c(COCc4ccc(Cl)cc4)nn3C)C2)c1	none
O=C(Nc1ccccc1Cl)c1ncn[nH]1	none
COCCn1cc2c3c(cccc31)CN(C(=O)c1ccc(C)c(F)c1)CC2	mHTT CaM bind 53
CCOC(=O)Oc1c(Cl)cc2oc(=O)sc2c1Br	mHTT CaM bind 54
CCNS(=O)(=O)c1cccc2c1C(=O)c1ccccc1C2=O	none
CC(C)(C)n1nc2c(c1NC(=O)c1c(F)cccc1Cl)CSC2	none
